According to PubChem BioAssay (NCATS):
Inconclusive results are not listed. Calls of active or inactive are those of the source. Calls come from the whole dose curve; as a rule, active = well fitted curve in the direction sought with a large enough effect; inconclusive = small, poorly fitted or top-dose-only effect, or another doubt; inactive = no such curve, though single readings can be large; an effect the other way counts as inactive or inconclusive. Residues, ends and D or L forms follow the SMILES beside them. *: point of attachment. Cbz = O=C(OCc1ccccc1)*

What was measured:
[1] = tested on: MCC-26; assay: qHTS assay to identify novel small-molecules to repurpose for Merkel cell carcinoma treatment (AID 1296009); settings: MCC and control cell lines, CellTiter-Glo viability, 72 h; series mostly up to 46 µM; note: nearly all actives have a fitted effect of over 60% in size; note: potency is the fitted concentration of half-maximal effect
Outline: (§1)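 After compound transfer in DMSO, plates were kept 72 hr at 37 degree celsius. Luminescent ATP signal from CellTiter-Glo served as viability measure, normalized against DMSO and no-cell controls.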

[2] = tested on: MKL-1; assay: as above; settings: MCC and control cell lines, CellTiter-Glo viability, 72 h; series mostly up to 46 µM
Outline: as §1

[3] = tested on: MKL-2; assay: as above; settings: MCC and control cell lines, CellTiter-Glo viability, 72 h; series mostly up to 46 µM
Outline: as §1

[4] = tested on: UISO; assay: as above; settings: MCC and control cell lines, CellTiter-Glo viability, 72 h; series mostly up to 46 µM
Outline: as §1

[5] = tested on: WaGa; assay: as above; settings: MCC and control cell lines, CellTiter-Glo viability, 72 h; series mostly up to 46 µM
Outline: as §1

[6] = tested on: NIH3T3; assay: as above; settings: MCC and control cell lines, CellTiter-Glo viability, 72 h; at 44.8 µM (top of the series) unless noted
Outline: as §1

[7] = tested on: C33A; assay: Primary qHTS to identify gynecologic anti-cancer compounds using libraries of approved drugs and bioactive compounds (AID 1345084); settings: Gynecologic cancer cell panel viability, ATPlite luminescence, 48 h; series mostly up to 57.5 µM; note: nearly all actives have a fitted effect of over 55% in size
Outline: (§2)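 Cells, 1,000 per well, plated 16 h, then exposed 48 h at 37 C to compounds. Viability by ATPlite luminescence after 15 min at room temperature.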

[8] = tested on: CASKI; assay: as above; settings: Gynecologic cancer cell panel viability, ATPlite luminescence, 48 h; series mostly up to 57.5 µM
Outline: as §2

[9] = tested on: Es-2; assay: as above; settings: Gynecologic cancer cell panel viability, ATPlite luminescence, 48 h; series mostly up to 57.5 µM
Outline: as §2

[10] = tested on: HeLa; assay: as above; settings: Gynecologic cancer cell panel viability, ATPlite luminescence, 48 h; series mostly up to 57.5 µM
Outline: as §2
% is set by controls: 0 for no effect and ±100 for the full control effect.

CN[C@H](CC(C)C)C(=O)N[C@H]1C(=O)N[C@@H](CC(N)=O)C(=O)N[C@@H]2C(=O)N[C@H]3C(=O)N[C@H](C(=O)N[C@H](C(=O)O)c4cc(O)cc(O)c4-c4cc3ccc4O)[C@H](O)c3ccc(c(Cl)c3)Oc3cc2cc(c3O[C@@H]2O[C@H](CO)[C@@H](O)[C@H](O)[C@@H]2O[C@H]2C[C@](C)(N)[C@H](O)[C@H](C)O2)Oc2ccc(cc2Cl)[C@H]1O
inactive: Potency [1] | Potency [2] | Potency [3] | Potency [4] | Potency [5]

C#C[C@]1(O)CC[C@@H]2[C@@H]3CCC4=CC(=O)CC[C@@H]4[C@H]3CC[C@@]21CC
inactive: Potency [1] | Potency [2] | Potency [3] | Potency [4] | Potency [5]

O=S(=O)(O)CCSSCCS(=O)(=O)O
inactive: Potency [1] | Potency [2] | Potency [3] | Potency [4] | Potency [5]

CO[C@@H]1[C@@H](O)[C@H](O)[C@@H](n2c3c(Cl)cccc3c3c4c(c5c6cccc(Cl)c6[nH]c5c32)C(=O)NC4=O)O[C@@H]1CO
active: Potency [1] 1180 nM | Potency [2] 332 nM | Potency [3] 935 nM | Potency [4] 264 nM | Potency [5] 166 nM

CC(C)OC(=O)[C@H](C)N[P@](=O)(OC[C@H]1O[C@@H](n2ccc(=O)[nH]c2=O)[C@](C)(F)[C@H]1O)Oc1ccccc1
inactive: Potency [1] | Potency [2] | Potency [3] | Potency [4] | Potency [5]

C[C@H](O)[C@@H]1C(=O)N2C(C(=O)O)=C(S[C@@H]3CN[C@H](CNS(N)(=O)=O)C3)[C@@H](C)[C@@H]12
inactive: Potency [1] | Potency [2] | Potency [3] | outcome [6] | Potency [4] | Potency [5] | Potency [7] | Potency [8] | Potency [9] | Potency [10]

COC(=O)C1C2CC3c4[nH]c5cc(OC)ccc5c4CCN3CC2CC(OC(=O)c2cc(OC)c(OC)c(OC)c2)C1OC (centres undefined)
inactive: Potency [1] | Potency [2] | Potency [3] | Potency [4] | Potency [5]

O=C(C=CC#Cc1cccc(NS(=O)(=O)c2ccccc2)c1)NO
active: Potency [1] 18700 nM | Potency [2] 3720 nM | Potency [3] 1320 nM | Potency [4] 16600 nM | Potency [5] 1180 nM

C=Cc1c(C)c2cc3nc(cc4[nH]c(cc5nc(cc1[nH]2)C(C)=C5CCC(=O)O)c(CCC(=O)OC)c4C)[C@@]1(C)C3=CC=C(C(=O)OC)[C@H]1C(=O)OC
active: Potency [1] 2960 nM | Potency [2] 46.9 nM | Potency [3] 41.8 nM | Potency [4] 469 nM

N#CC(=C(N)Sc1ccc(N)cc1)c1ccccc1C(F)(F)F
inactive: Potency [1] | Potency [2] | Potency [3] | Potency [4] | Potency [5]

COC(=O)C=CC(=O)OC
inactive: Potency [1] | Potency [2] | Potency [3] | Potency [4]

CC(=O)OCC(=O)[C@@]12N=C(C)O[C@H]1C[C@H]1[C@@H]3CCC4=CC(=O)C=C[C@]4(C)[C@@H]3[C@@H](O)C[C@@]12C
inactive: Potency [1] | Potency [2] | Potency [3] | Potency [4] | Potency [5]

O=C1NC(O)CCN1[C@@H]1O[C@H](CO)[C@H](O)[C@H]1O (some centres undefined)
inactive: Potency [1] | Potency [2] | Potency [3] | Potency [4] | Potency [5]

C[C@H](NC(=O)Cc1cc(F)cc(F)c1)C(=O)N[C@H](C(=O)OC(C)(C)C)c1ccccc1
inactive: Potency [1] | Potency [2] | Potency [3] | Potency [4] | Potency [5]

COc1cccc2c1C(=O)c1c(O)c3c(c(O)c1C2=O)C[C@@](O)(C(C)=O)C[C@H]3O[C@H]1C[C@H](N)[C@H](O)[C@H](C)O1
active: Potency [1] 372 nM | Potency [2] 33.2 nM | Potency [3] 23.5 nM | Potency [4] 46.9 nM

CCOC(=O)[C@H](CCc1ccccc1)N[C@@H](C)C(=O)N1[C@@H](C(=O)O)C[C@H]2CCC[C@@H]21
active: Potency [3] 14800 nM
inactive: Potency [1] | Potency [2] | Potency [4]

COc1ccc(C(C)=O)c(O)c1
inactive: Potency [1] | Potency [2] | Potency [3] | Potency [4] | Potency [5]

c1cc(CN2CCCNCCNCCCNCC2)ccc1CN1CCCNCCNCCCNCC1
inactive: Potency [1] | Potency [2] | Potency [3] | Potency [4] | Potency [5]

N[C@H]1CN(c2c(F)cc3c(=O)c(C(=O)O)cn(C4C[C@@H]4F)c3c2Cl)CC12CC2 (some centres undefined)
inactive: Potency [1] | Potency [2] | Potency [3] | outcome [6] | Potency [4] | Potency [5] | Potency [8] | Potency [9] | Potency [10]

CC(C)(O)Cn1c(NC(=O)c2ccc(-c3cn[nH]c3)s2)nc2cc(CN3CCOCC3)ccc21
active: Potency [1] 4690 nM | Potency [2] 1180 nM | Potency [3] 14800 nM | Potency [4] 1870 nM

CCN1CCN(C(=O)N[C@H](C(=O)N[C@@H]2C(=O)N3C(C(=O)O)=C(CSc4nnnn4C)CS[C@@H]23)c2ccc(O)cc2)C(=O)C1=O
inactive: activity change, negative = cytotoxicity [1] -6.39% [at 9.22 µM] | activity change, negative = cytotoxicity [2] 8.33% [at 9.22 µM] | activity change, negative = cytotoxicity [3] -17.3% [at 9.22 µM] | activity change, negative = cytotoxicity [4] -1.23% [at 9.22 µM] | activity change, negative = cytotoxicity [5] -1.78% [at 9.22 µM]

O=c1ccn([C@@H]2O[C@H](CO)[C@H](O)[C@@H]2F)c(=O)[nH]1
inactive: Potency [1] | Potency [2] | Potency [3] | Potency [4] | Potency [5]

CC(C)C[C@@H](C=O)NC(=O)[C@H](CC(C)C)NC(=O)[C@H](CC(C)C)NC(=O)OCc1ccccc1 (Cbz-Leu-Leu-Leu-aldehyde)
active: Potency [1] 2350 nM | Potency [2] 935 nM | Potency [3] 743 nM | Potency [4] 1180 nM | Potency [5] 935 nM

CC(=O)N[C@@H]1[C@H](O[C@@H]2c3ccc(c(Cl)c3)Oc3cc4cc(c3O[C@H]3O[C@H](CO)[C@@H](O)[C@H](O)[C@H]3NC(=O)CCCCCCCC(C)C)Oc3ccc(cc3Cl)C[C@H]3NC(=O)[C@H](N)c5ccc(O)c(c5)Oc5cc(O)cc(c5)[C@H](NC3=O)C(=O)N[C@H]4C(=O)N[C@H]3C(=O)N[C@@H]2C(=O)N[C@@H](C(=O)O)c2cc(O)cc(O[C@H]4O[C@H](CO)[C@@H](O)[C@H](O)[C@H]4O)c2-c2cc3ccc2O)O[C@H](CO)[C@@H](O)[C@@H]1O
inactive: Potency [1] | Potency [2] | Potency [3] | Potency [4] | Potency [5]
